Screens (PubChem)
NPR2 activator: GC-B (human) receptor activation; P20594; HEK293-GC-B cells, CNP EC30, cGMP TR-FRET; 0% at EC30 CNP, 100% saturating CNP; activation, % at 10 µM; 0.11% of 370,000 active;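 active = activation at 10 µM reaching about 35% in either raw or pattern-adjusted values, limit read from the data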
NPR1 activator: GC-A (human) enzyme activation | HEK293 GC-A cells, cGMP TR-FRET, EC30 ANP; 0% at EC30 ANP, 100% saturating ANP | activation, % at 10 µM | AID 1671463 | 0.14% of 370,000 active | P16066; in the data active = activation above about 40%
Target sequence (P16066 whole entry, looked up): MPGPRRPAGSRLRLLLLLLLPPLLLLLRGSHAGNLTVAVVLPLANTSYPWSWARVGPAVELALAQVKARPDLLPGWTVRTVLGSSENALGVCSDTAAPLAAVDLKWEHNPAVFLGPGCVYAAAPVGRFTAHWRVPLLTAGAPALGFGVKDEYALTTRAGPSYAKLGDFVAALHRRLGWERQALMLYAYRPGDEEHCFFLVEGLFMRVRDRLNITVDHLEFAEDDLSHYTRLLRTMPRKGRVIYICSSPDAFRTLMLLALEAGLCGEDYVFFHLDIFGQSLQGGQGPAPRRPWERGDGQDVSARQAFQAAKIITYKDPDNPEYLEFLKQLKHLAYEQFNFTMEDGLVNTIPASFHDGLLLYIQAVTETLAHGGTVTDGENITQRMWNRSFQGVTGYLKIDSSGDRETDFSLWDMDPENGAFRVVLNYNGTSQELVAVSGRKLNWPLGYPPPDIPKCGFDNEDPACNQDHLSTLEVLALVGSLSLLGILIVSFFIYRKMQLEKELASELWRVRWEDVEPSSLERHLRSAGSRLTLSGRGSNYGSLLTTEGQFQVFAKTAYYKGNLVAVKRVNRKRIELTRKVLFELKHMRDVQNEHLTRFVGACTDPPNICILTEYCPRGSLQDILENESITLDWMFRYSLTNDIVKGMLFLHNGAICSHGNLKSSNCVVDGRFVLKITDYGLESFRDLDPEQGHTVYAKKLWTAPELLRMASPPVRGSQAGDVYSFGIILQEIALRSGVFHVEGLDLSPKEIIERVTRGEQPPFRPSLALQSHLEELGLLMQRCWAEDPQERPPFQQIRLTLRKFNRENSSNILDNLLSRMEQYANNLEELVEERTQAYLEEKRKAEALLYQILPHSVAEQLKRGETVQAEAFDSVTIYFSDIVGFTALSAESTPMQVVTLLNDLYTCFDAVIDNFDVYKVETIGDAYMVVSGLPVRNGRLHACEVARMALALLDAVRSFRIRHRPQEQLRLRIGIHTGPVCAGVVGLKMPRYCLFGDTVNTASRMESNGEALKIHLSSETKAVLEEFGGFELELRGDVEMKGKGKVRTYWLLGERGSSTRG
ADAM10 inh: inhibitors of human ADAM10. 0.62% of 370,000 active. recombinant ADAM10, EDANS/DABCYL FRET peptide cleavage, 3 h. inhibition, % at 7 µM. AID 720582. O14672;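 active = inhibition above a per-campaign cutoff equal to the mean of compounds falling between control-based bounds plus 3 SD, cut at about 20% in these data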;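 note: 0% = DMSO wells while the 100% control is not disclosed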
ADAM17 inh: inhibits human ADAM17; AID 720648; inhibition, % at 6.95 µM; 0.83% of 370,000 active; P78536; recombinant ADAM17, EDANS/DABCYL FRET peptide cleavage;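 active = inhibition above the mean of compounds lying between control limits plus 3 SD, set per campaign, cut at about 8.5% in these data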;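 note: 0% = DMSO-only wells as the low control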
* hit, by the source's call; . = no result given. A selection: hits, their analogues and other compounds. The true share with any hit is near 1.3%.

SMILES | NPR2 activator | NPR1 activator | ADAM10 inh | ADAM17 inh
Clc1ccc(-c2nc3ncccn3c2Nc2ccc3c(c2)OCCO3)cc1 | 41.6* | 44.6* | -0.1 | -2.4
O=C(Nc1nc(-c2cccs2)cs1)c1cccc(S(=O)(=O)N2CCCCC2)c1 | 4.7 | 0.1 | 37.9* | 15.6*
COc1ccc(NS(=O)(=O)c2ccc(O)c(NS(=O)(=O)c3ccc(NC(C)=O)cc3)c2)cc1 | 2.2 | 0.7 | 6.9 | 0.9
Brc1ccccc1Cn1c(-c2cscn2)nc2ccccc21 | 39.0* | 36.2 | 10.8 | 1.0
Cc1ccc(-c2cc(C(=O)Nc3ccc(S(=O)(=O)Nc4nccs4)cc3)c3ccccc3n2)c(C)c1 | 0.7 | -9.9 | 40.4* | 20.2*
O=C(CCN1CCC(c2ccccc2)C1)c1ccccc1 (centres undefined) | -2.2 | 58.5* | . | .
O=C(NC1CCCCC1)Oc1cc2oc(=O)sc2cc1Br | -3.5 | 6.6 | 26.3* | 4.4
O=C(CCN1CCC(c2ccccc2)C1)c1cccs1 (centres undefined) | 0.1 | 51.6* | -1.8 | -2.5
CCOC(=O)C1CCCN(C(=O)c2cc3nc(-c4ccc5c(c4)OCO5)cc(C(F)(F)F)n3n2)C1 (centres undefined) | 36.5* | 32.7 | -4.1 | -3.9
COc1cccc(NC(=O)c2sc(Cl)nc2C)c1 | 6.1 | 3.7 | 6.8 | -1.1
CCNC(=S)N/N=C/c1ccc(OCC(=O)Nc2ccc(OC)cc2)c(OC)c1 | 55.1* | 39.4 | 0.7 | 6.9
COc1ccc(NC(=O)N2CCCC(c3nc(-c4ccc(C(C)C)cc4)no3)C2)cc1 (centres undefined) | -14.1 | -27.9 | 25.1* | 10.5*
COc1ccc(-c2csc3nc(-c4ccccc4OC)oc(=O)c23)cc1 | 5.5 | 41.6* | 2.2 | 1.0
O=C(CCl)Nc1ccccc1Sc1ccc(Cl)cc1 | -2.9 | 45.1* | 1.1 | 4.8
O=C1CSc2ccc(C(=O)Nc3cccc(S(=O)(=O)Nc4ccc(Br)cc4)c3)cc2N1 | -1.9 | -7.0 | 47.9* | 16.6*
Cc1ccc(N2C(=O)c3ccccc3NC2(C(=O)O)c2ccccc2)cc1Cl (centres undefined) | 4.6 | 5.8 | -47.8 | -18.2
O=C(CCN1CCC2CCC(C2)C1)c1ccc(F)cc1 (centres undefined) | -3.4 | 71.7* | 8.9 | -3.1
CN1CCN(c2ncnc3c2ncn3[C@H]2CN(Cc3cccs3)C[C@@H](CO)O2)CC1 | 0.6 | -0.7 | -11.9 | -0.5
CC1CCCC(C)N1C(=O)COC(=O)c1cc(=O)[nH]c2ccccc12 (centres undefined) | 0.1 | 2.5 | -154.6 | -46.2
CCOc1ccc(-n2c(SC/C=C/c3ccccc3)nnc2-c2ccco2)cc1 | 0.4 | 2.7 | 15.4 | 6.7
COc1ccc(-c2cc(C(F)(F)F)n3ncc(C(=O)NCC4CCCO4)c3n2)cc1 (centres undefined) | 15.1 | 15.1 | -51.8 | -17.4
COc1ccc(CC(=O)N(C)c2ccccc2)cc1S(=O)(=O)N1CCOCC1 | 2.3 | 2.5 | 2.7 | 0.6
COc1ccc([N+](=O)[O-])cc1NC(=O)C(C)c1ccccc1 (centres undefined) | 0.1 | -2.6 | 5.5 | 0.3
O=C(CCN1CCOCC1)c1ccc(Br)cc1 | -6.2 | 31.8 | -0.5 | -4.6
Cc1ccc(Nc2c(-c3ccco3)nc3nc(C)cc(C)n23)cc1 | 12.7 | 67.8* | -11.8 | -6.6
SMILES | NPR2 activator | NPR1 activator | ADAM10 inh | ADAM17 inh
CCc1nnc2c(NCCc3ccc(OC)c(OC)c3)nc3ccccc3n12 | 53.5* | 40.1* | -2.2 | -2.9
Cc1nn(Cc2ccc(F)cc2)c2sc(C(=O)Nc3ccc(N4CCOCC4)cc3N3CCOCC3)cc12 | 40.1* | 32.3 | -0.2 | -0.9
COC(=O)c1ccc(/C=C(/NC(=O)c2ccccc2)C(=O)N2CCOCC2)cc1 | -2.6 | 0.3 | -4.5 | -1.1
CCn1ncc(Br)c1C(=O)Nc1ccc(F)c([N+](=O)[O-])c1 | 35.5* | 27.6 | 2.3 | -0.7
Cc1csc(CNc2ncnc3ccc(-c4ccoc4)cc23)c1 | 36.7* | 35.6 | -30.5 | -4.6
CCn1ncc(Br)c1C(=O)Nc1ccc(F)cc1F | 2.3 | -4.0 | -4.7 | -1.9
C[N+]1=C2N[C@@H](c3ccccc3)CC(=O)N2/C(=C\c2ccccc2)[C@@H]1Cc1ccccc1 | -20.0 | -7.1 | 2.0 | -0.4
COc1ccccc1-c1cc(C(F)(F)F)nc(S(=O)(=O)CCCC(=O)N2CCOCC2)n1 | 4.2 | 70.3* | -11.4 | -6.6
O=C(Nc1nc(-c2ccccc2)cs1)C1CCCN(S(=O)(=O)c2ccccc2)C1 (centres undefined) | -1.9 | 3.0 | 16.9 | 9.4*
COc1ccc(CC(=O)Nc2sc3c(c2C#N)CC(C)(C)NC3(C)C)cc1OC | 37.2* | 31.1 | -3.7 | -6.8
COc1ccc(C=NNC(=O)Cc2cc(=O)[nH][nH]2)c(OC)c1 | 2.8 | 1.5 | -3.3 | -3.8
O=C(CCN1CCCCCC1)c1ccccc1 | -1.2 | 71.3* | -2.4 | -4.2
Cc1ccc(S(=O)(=O)CCC(=O)OCC(=O)Nc2cc(S(=O)(=O)N3CCOCC3)ccc2C)cc1 | 3.6 | -4.2 | -9.8 | -6.2
O=[N+]([O-])c1cc(S(=O)(=O)N2CCCCCC2)ccc1F | 47.8* | 8.0 | -2.5 | -0.6
COc1ccc(/C=C/C(=O)c2cc(F)ccc2OC(=O)c2ccccc2)cc1OC | 2.5 | -1.1 | 11.5 | 10.7*
O=S1(=O)c2c(cccc2N2CCC[C@@H]2CO)O[C@@H]2CCN1C2 | 5.7 | 2.0 | -4.9 | -4.5
CCCCOc1ccc(/C=c2\sc3ncnn3c2=O)cc1 | -4.7 | 67.2* | -3.5 | -2.5
Cc1ccc(S(=O)(=O)N(C)C)cc1NC(=O)C1CCCC1 | 5.5 | -3.5 | -4.3 | -1.4
CN(C)c1cccc(NC(=O)c2cccc3ccccc23)c1 | 4.4 | 4.4 | 6.5 | -0.1
COc1ccc(CCNc2nc3ccccc3n3cnnc23)cc1OC | 14.1 | 8.0 | 5.0 | -2.4
O=C1C=CC(=Nc2ccc3c(c2)Cc2cc(F)ccc2-3)O1 | 35.3* | 33.1 | -76.1 | -18.1
Cc1ccc(-n2c(C)cc(C3=NNC(=NC4CC4)SC3)c2C)cc1C | -0.6 | 2.1 | 4.7 | 9.5*
Cc1cc(C)cc(C(=O)Nc2ccc(N3CCCC3)cc2)c1 | -3.4 | 1.2 | -16.2 | -8.0
O=c1n(Cc2ccccc2Cl)c2sc3c(c2c2ncnn12)CCCC3 | 38.7* | 25.1 | -4.6 | -1.6
CCOc1ccc(NC(=O)CSc2nc3cc(C(=O)NCC4CCCO4)ccc3c(=O)n2CC2CCCO2)cc1 (centres undefined) | -0.5 | 0.9 | -8.3 | -2.5
